In PubChem BioAssay (EPA / NIEHS):
Where “and” joins values, the source holds several entries; their conditions need not be identical. Equal values may be shown once. Results filed as inconclusive are left out. The source holds several records for some structures; these can differ, active in one and inactive in another. Calls of active or inactive are those of the source. The calls were made as follows: active = hit-call score of the fitted dose curve at least 0.9, where 1 is the maximum; inconclusive = response in the unintended direction; inactive = score below 0.9.

What was measured:
[1] = TOX21_p53_BLA_p2_viability: Viability Assessment in the Tox21 HCT-116 p53 Agonism Beta-lactamase Assay, Phase 2 (AID 2283591);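 also: actives lower the ATP signal meaning cytotoxicity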
Outline: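 HCT-116 p53-bla cells (4000/well) rested 5 h at 37C, then received compounds in DMSO (217-fold dilution) for 16 h at 37C, 5% CO2. After the CCF4 read, CellTiter-Glo was added; ATP luminescence was read after 30 min at room temperature.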

[2] = target: Cellular tumor antigen p53 (Homo sapiens) (UniProt P04637); assay: TOX21_p53_BLA_p2_ratio: Tox21 HCT-116 p53 Agonism Beta-lactamase Assay, Ratio, Phase 2 (AID 2283592)
Outline: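 First, HCT116 reporter cells settle for 5 h at 37C. Next, DMSO compound solutions are pinned in (217-fold dilution) and left 16 h. Finally, CCF4-AM substrate is loaded 2 h at room temperature and the 460/530 nm ratio read.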

[3] = TOX21_p53_BLA_p3_viability: Viability Assessment in the Tox21 HCT-116 p53 Agonism Beta-lactamase Assay, Phase 3 (AID 2283593);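 also: cells exposed to compound for 16 h before reading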
Outline: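 HCT-116 cells (4000/well) rested 5 h at 37C, then got DMSO compounds by pin tool (217-fold dilution) for 16 h at 37C, 5% CO2. After the bla read, CellTiter-Glo was added and luminescence read at 30 min, room temperature.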

[4] = TOX21_p53_BLA_p4_viability: Viability Assessment in the Tox21 HCT-116 p53 Agonism Beta-lactamase Assay, Phase 4 (AID 2283597);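 also: hits lower the luminescence signal meaning cytotoxicity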
Outline: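 4000 HCT116 cells per well; 5 h attachment; compounds from DMSO, 217-fold dilution; 16 h at 37C. Then CCF4-AM, 2 h RT, followed by CellTiter-Glo, 30 min RT, luminescence. Decrease = cytotoxicity.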

[5] = TOX21_p53_BLA_p5_viability: Viability Assessment in the Tox21 HCT-116 p53 Agonism Beta-lactamase Assay, Phase 5 (AID 2283600)
Outline: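 Decreased CellTiter-Glo luminescence denotes lost viability. Exposure: 16 h at 37C, 5% CO2, with compounds from DMSO stocks diluted 217-fold in wells of 4000 cells.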

[6] = target: Cellular tumor antigen p53 (Homo sapiens) (UniProt P04637); assay: TOX21_p53_BLA_p4_ratio: Tox21 HCT-116 p53 Agonism Beta-lactamase Assay, Ratio, Phase 4 (AID 2283601)
Outline: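 HCT116 cells carrying an inducible beta-lactamase reporter were plated at 4000 cells/well, rested 5 h, then exposed to compounds in DMSO (217-fold dilution) for 16 h at 37C. CCF4-AM substrate was loaded 2 h at room temperature; 460/530 nm emission ratio scored gain-of-signal versus DMSO.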

[7] = target: Cellular tumor antigen p53 (Homo sapiens) (UniProt P04637); assay: TOX21_p53_BLA_p5_ratio: Tox21 HCT-116 p53 Agonism Beta-lactamase Assay, Ratio, Phase 5 (AID 2283599)
Outline: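 HCT-116 cells carrying a p53-inducible beta-lactamase reporter were seeded at 4000 cells/well and dosed after 5 h with compound in DMSO (217-fold dilution). After 16 h at 37C, CCF4-AM substrate was added for 2 h, and the 460/530 nm emission ratio was scored as gain-of-signal versus DMSO.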

[8] = TOX21_PR_BLA_Followup_Agonist_viability: Viability Assessment in the Tox21 HEK293 Progesterone Receptor (PR) Agonism Beta-lactamase Follow-Up Assay (AID 2283935);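 also: signal loss means lower viability so actives are cytotoxic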
Outline: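 Run multiplexed with the beta-lactamase FRET read, this endpoint measures ATP by CellTiter-Glo luminescence (30 min, room temperature). PR-UAS-bla HEK293T cells received compound 6 hr after plating and were then incubated 16 hr at 37C in 2% stripped serum.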

[9] = TOX21_PR_BLA_Followup_Antagonist_viability: Viability Assessment in the Tox21 HEK293 Progesterone Receptor (PR) Antagonism Beta-lactamase Follow-Up Assay (AID 2283936);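 also: cells exposed to compound with R5020 agonist for 16 h; hits lower the luminescence signal meaning cytotoxicity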
Outline: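 PR-UAS-bla HEK293T cells in medium with 2% charcoal-stripped FBS were treated with compounds plus R5020 for 16 hr at 37C. After the beta-lactamase read, CellTiter-Glo was added to the same wells and luminescence read after 30 min at room temperature.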

[10] = target: PGR (gene 5241) (UniProt P06401); assay: TOX21_PR_LUC_Followup_Antagonist: Tox21 HEK293 Progesterone Receptor (PR) Antagonism Luciferase Follow-Up Assay (AID 2283938);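 also: curve fitted upward as signal gain over DMSO baseline despite antagonist label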
Outline: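 HEK293-PR-A-luc cells, 3,000/well, preincubated 5 h at 37C before compound addition in DMSO; 16 h compound exposure at 37C. ONE-Glo luciferase luminescence read after 30 min at room temperature, fitted relative to DMSO baseline.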

[11] = TOX21_PR_LUC_Followup_Antagonist_viability: Viability Assessment in the Tox21 HEK293 Progesterone Receptor (PR) Antagonism Luciferase Follow-Up Assay (AID 2283940)
Outline: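 Viability counter-readout: cellular ATP measured by luciferase luminescence after 16 h compound exposure at 37C of HEK293-PR-A-luc cells, which had been cultured in charcoal-stripped serum and seeded 5 h beforehand.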

[12] = target: Cellular tumor antigen p53 (Homo sapiens) (UniProt P04637); assay: TOX21_p53_BLA_p3_ratio: Tox21 HCT-116 p53 Agonism Beta-lactamase Assay, Ratio, Phase 3 (AID 2283596)
Outline: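 Cells were seeded at 4000/well, rested 5 h at 37C, then dosed with DMSO compound solutions (217-fold dilution) for 16 h. CCF4-AM substrate was loaded for 2 h at room temperature, and the 460/530 nm emission ratio was fitted for gain of signal versus DMSO.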

Measured: AC50

Cellular tumor antigen p53 (Homo sapiens), sequence (P04637 whole entry, looked up): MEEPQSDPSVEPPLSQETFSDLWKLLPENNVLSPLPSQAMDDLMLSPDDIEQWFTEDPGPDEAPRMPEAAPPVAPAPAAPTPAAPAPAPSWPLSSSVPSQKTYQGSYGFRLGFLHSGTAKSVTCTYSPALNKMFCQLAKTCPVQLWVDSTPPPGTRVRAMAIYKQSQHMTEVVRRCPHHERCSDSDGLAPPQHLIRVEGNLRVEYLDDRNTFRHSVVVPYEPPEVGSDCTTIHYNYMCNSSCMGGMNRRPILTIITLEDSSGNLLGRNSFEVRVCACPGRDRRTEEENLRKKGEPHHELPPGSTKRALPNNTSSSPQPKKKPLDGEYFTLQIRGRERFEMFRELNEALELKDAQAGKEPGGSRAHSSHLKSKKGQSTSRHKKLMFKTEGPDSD
PGR (gene 5241), sequence (P06401 whole entry, looked up): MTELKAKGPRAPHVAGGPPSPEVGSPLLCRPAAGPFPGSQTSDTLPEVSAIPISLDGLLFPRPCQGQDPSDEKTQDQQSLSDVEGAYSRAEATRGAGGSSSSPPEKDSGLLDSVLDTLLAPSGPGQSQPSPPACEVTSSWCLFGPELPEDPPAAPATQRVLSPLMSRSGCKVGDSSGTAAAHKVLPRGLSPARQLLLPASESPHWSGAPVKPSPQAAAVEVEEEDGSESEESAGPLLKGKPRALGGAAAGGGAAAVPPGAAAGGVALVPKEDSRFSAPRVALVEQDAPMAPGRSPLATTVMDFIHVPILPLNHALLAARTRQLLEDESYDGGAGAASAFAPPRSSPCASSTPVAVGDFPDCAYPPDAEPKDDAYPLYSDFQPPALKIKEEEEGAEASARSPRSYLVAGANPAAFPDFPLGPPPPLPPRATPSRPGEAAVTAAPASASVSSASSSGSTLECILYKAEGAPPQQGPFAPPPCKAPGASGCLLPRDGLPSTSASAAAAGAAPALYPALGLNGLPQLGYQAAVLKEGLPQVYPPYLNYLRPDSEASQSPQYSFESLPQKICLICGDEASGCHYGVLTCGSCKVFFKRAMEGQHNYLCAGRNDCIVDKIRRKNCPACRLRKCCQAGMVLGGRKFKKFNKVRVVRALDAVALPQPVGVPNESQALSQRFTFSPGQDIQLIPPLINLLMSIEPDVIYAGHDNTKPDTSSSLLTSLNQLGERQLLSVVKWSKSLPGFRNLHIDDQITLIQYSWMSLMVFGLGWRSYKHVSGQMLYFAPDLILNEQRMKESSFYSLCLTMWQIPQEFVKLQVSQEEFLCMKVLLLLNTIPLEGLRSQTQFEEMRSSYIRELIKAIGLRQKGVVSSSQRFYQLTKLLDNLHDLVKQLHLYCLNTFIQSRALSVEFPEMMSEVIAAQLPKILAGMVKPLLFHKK

CN(C(=O)CO)c1c(I)c(C(=O)NCC(O)CO)c(I)c(C(=O)NCC(O)CO)c1I (stereo unspecified)
inactive: [1] | [2] | [3] | [4] | [5] | [6]

CCCOCCOCCO
inactive: [1] | [2] | [3] | [7] | [6]

O=C(O)COc1ccc(C(=O)c2cccs2)c(Cl)c1Cl
inactive: [1] | [2] | [3] | [7] | [5] | [6]

COC(=O)C1CC(=O)C(C(=O)OC)CC1=O (stereo unspecified)
inactive: [1] | [2] | [3] | [4] | [6]

CCCCCCCCCCCCOC(=O)c1ccc(O)cc1
inactive: [1] | [2] | [3] | [7] | [5] | [6]

O=C(O)CSCC(=O)NC1CCSC1=O (stereo unspecified)
inactive: [1] | [2] | [3] | [7]

CCCCCCCCCCCCCCCCCCOP(=O)([O-])OC1CC[N+](C)(C)CC1
inactive: [1] | [2] | [3] | [7] | [6]

CC1(C)C(O)C(C)(C)C1O (stereo unspecified)
inactive: [1] | [2] | [3] | [7] | [5] | [6]

CC12CCC(C(=O)C1=O)C2(C)C (stereo unspecified)
inactive: [1] | [2] | [3] | [7] | [5]

NCCc1cnc[nH]1
inactive: [1] | [2] | [3] | [7] | [5] | [6]

CC(C)(C)OC=O
inactive: [1] | [2] | [3] | [7] | [5] | [6]

CNCCS(=O)(=O)O
inactive: [1] | [2] | [3] | [7] | [5] | [6]

CCCCN1CCCC1C(=O)Nc1c(C)cc(C)cc1C (stereo unspecified)
inactive: [1] | [2] | [3] | [4] | [5] | [6] | [8] | [9] | [10] | [11]

CCN1CCN(c2cc3c(cc2F)c(=O)c(C(=O)O)cn3C2CC2)CC1
inactive: [1] | [2] | [3] | [7] | [5]

CN1C(=O)CC(C)(c2ccccc2)C1=O (stereo unspecified)
inactive: [1] | [2] | [3] | [7] | [6]

CCCCCC1Nc2cc(C(F)(F)F)c(S(N)(=O)=O)cc2S(=O)(=O)N1 (stereo unspecified)
inactive: [1] | [2] | [3] | [7] | [5]

Cc1[nH]cnc1CN1CCc2c(c3ccccc3n2C)C1=O
inactive: [1] | [2] | [3] | [7] | [5] | [6]

CC(C)Cc1ccc([C@@H](C)C(=O)NS(C)(=O)=O)cc1
inactive: [1] | [2] | [3] | [7] | [5]

CO/N=C(\C(=O)N[C@@H]1C(=O)N2C(C(=O)OCOC(=O)C(C)(C)C)=C(/C=C\c3scnc3C)CS[C@H]12)c1csc(N)n1
inactive: [1] | [2] | [3] | [7] | [6]

Cc1cc(C)c(NC(=O)C[C@H](CC(=O)O)c2cccc3ccccc23)c(C(=O)N2CCC3(CCCC3)CC2)c1
inactive: [1] | [2] | [12]

Cc1nc2n(c(=O)c1CCN1CCC(c3noc4cc(F)ccc34)CC1)CCCC2
inactive: [1] | [2] | [12] | [4]

C[Si](C)(C)C
inactive: [1] | [2] | [3] | [7] | [6]

CC(=O)OCC(=O)[C@@]12OC3(CCCC3)O[C@@H]1C[C@H]1[C@@H]3CCC4=CC(=O)C=C[C@]4(C)[C@@]3(F)[C@@H](O)C[C@@]12C
inactive: [1] | [2] | [3] | [6]

NC(=O)c1ccccc1N
inactive: [1] | [2] | [3] | [5]

CC=CC(=O)CCCC
inactive: [1] | [2] | [12] | [4]

COc1ccccc1N1CCN(CCCCNC(=O)c2ccc(-c3ccc(C(C)=O)cc3)cc2)CC1
inactive: [1] | [2] | [3] | [5] | [6]

C[C@]12CC[C@@H]3c4ccc(OS(=O)(=O)O)cc4CC[C@H]3[C@@H]1CCC2=O
inactive: [1] | [2] | [3] | [6]

CC(CNC(=O)c1cccnc1)NC(=O)c1cccnc1 (stereo unspecified)
inactive: [1] | [2] | [12]

CCC(N)(CO)CO
inactive: [1] | [2] | [3] | [5] | [6]

CC1(C)CC(OC(=O)CCCCCCCCC(=O)OC2CC(C)(C)NC(C)(C)C2)CC(C)(C)N1
inactive: [1] | [2] | [12] | [4]

O=C1c2ccccc2S(=O)(=O)N1CCCCN1CCN(c2ncccn2)CC1
inactive: [1] | [2] | [3] | [5]

CN=C(N)NC(=O)Nc1c(C)cccc1C
inactive: [1] | [2] | [12] | [4]

CCOC(=O)c1ncn2c1CN(C)C(=O)c1cc(F)ccc1-2
inactive: [1] | [2] | [3] | [5]

Cl[Si](Cl)(c1ccccc1)c1ccccc1
inactive: [1] | [2] | [3] | [5]

CC1(C)[C@@H](O)CC[C@]2(C)[C@H]3C(=O)C=C4[C@@H]5C[C@@](C)(C(=O)O)CC[C@]5(C)CC[C@@]4(C)[C@]3(C)CC[C@@H]12
inactive: [1] | [2] | [12] | [4] | [7] | [5] | [6]
active: [12] 46.4 µM | [7] 43.1 µM | [5] 30.6 µM and 33.5 µM

CCOC(=O)[C@H](CCc1ccccc1)N[C@H]1CS[C@H](c2cccs2)CN(CC(=O)O)C1=O
inactive: [1] | [2] | [12]
